Test results reported in PubChem BioAssay.

molecular target: PEG-3 (UniProt Q6IN02); assay: Peg3 promoter luciferase inhibitors, potency, dose response, cell-based, HeLa, CREF/GAPDH counter-screen panel (AID 624167); conditions: CREF/GAPDH counter-screens; HeLa PEG-Prom luciferase reporter, overnight, run 2, dose range 1, at 100 µM (top of the series) unless noted
Sequence (Q6IN02 whole entry, looked up): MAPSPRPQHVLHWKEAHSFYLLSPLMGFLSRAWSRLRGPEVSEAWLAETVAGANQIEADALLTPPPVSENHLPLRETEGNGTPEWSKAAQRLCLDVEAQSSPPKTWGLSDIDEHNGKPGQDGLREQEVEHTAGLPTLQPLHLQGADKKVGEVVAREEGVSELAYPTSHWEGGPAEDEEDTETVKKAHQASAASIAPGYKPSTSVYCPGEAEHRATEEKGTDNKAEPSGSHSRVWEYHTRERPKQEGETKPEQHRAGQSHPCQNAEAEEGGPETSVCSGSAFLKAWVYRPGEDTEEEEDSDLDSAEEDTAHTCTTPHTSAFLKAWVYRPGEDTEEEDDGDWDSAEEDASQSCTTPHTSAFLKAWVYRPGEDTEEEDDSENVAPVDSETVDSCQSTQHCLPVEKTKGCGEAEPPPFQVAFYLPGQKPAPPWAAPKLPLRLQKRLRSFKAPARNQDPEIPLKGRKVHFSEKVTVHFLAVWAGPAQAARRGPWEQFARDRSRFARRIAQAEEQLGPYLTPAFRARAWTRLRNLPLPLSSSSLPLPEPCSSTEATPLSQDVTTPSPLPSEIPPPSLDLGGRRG

Structure (SMILES)	inhibition [%]
CCSc1nc2ccccc2n1C(=O)/C=C\c1ccc(OC)c(OC)c1	95.2
OCCNc1c2ccccc2nc2ccccc12	98.1
Fc1ccc(-c2nnc(NC3=NCCCCC3)o2)cc1	97.3
COc1cccc(OC)c1C(=O)Nc1cc(C)nn1-c1nc2ccccc2[nH]1	65.1
Nc1ccc(-c2nc3ccc(C(=O)O)cc3s2)cc1	98.9
CC(=O)N1CCCC(c2cc(C(=O)Nc3ccccc3)no2)C1 (stereo not given)	90.2
CN(C(=O)COC(=O)/C=C/c1cccc([N+](=O)[O-])c1)C1CCS(=O)(=O)C1 (stereo not given)	44.7
CCCCC(=O)NC(c1ccc(OC)cc1)c1ccc2cccnc2c1O (stereo not given)	80.2
COCCn1c(C)cc(C(=O)CSc2nnc(C)s2)c1C	94.9
Cc1ccc(-c2cc3c(nn2)-c2ccccc2C3=O)cc1	88.7
Cc1ccccc1OCC(=O)Nc1cccc(C(=O)O)c1	95.1
COc1ccc(C(=O)Nc2nc3ccccc3s2)c(OC)c1	98.8
CC(=O)Nc1ccc(NC(=O)c2nc(S(=O)(=O)Cc3cccc(C)c3)ncc2Cl)cc1	97.4
C=C1CC(COc2ccc3c(C)c(Cl)c(=O)oc3c2)(c2ccccc2)OC1=O (stereo not given)	101
COc1cc(SC)ccc1C(=O)Nc1ncc(C)s1	98.2
CCN(CCO)c1ccc(N=Nc2cc(C)[nH]n2)cc1	98.9
Cc1ccc(-c2nc(-c3ccccn3)no2)cc1	96
CS(=O)(=O)Nc1cccc(NC(=O)C2Cc3c(-c4cccc(F)c4)ccnc3O2)c1 (stereo not given)	85.4
COc1ccc(-c2nc(-c3ccccn3)no2)cc1	96.8
C(=Cc1cnc2ccccc2n1)c1ccc2c(c1)OCO2	98.4
